According to PubChem BioAssay AID1159580 (chemical genetic matrix, 2015):
The whole screen tested about 5,500 compounds, of which about 2,000 (36%) were called active. Not shown: some 18% with an inconclusive outcome. This is one part of the list. Values without a mark were called inactive. Rule as the data show it: active = normalized growth mostly below about 0.91 (no sharp cut-off); inconclusive = no clear call, values can overlap the other calls; inactive = mostly above about 0.92.

Assay: chemical genetic growth profiling, strain panel (AID 1159580);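 also: tested at 20 µM; growth read once vehicle control cultures reached saturation at 30 °C; 1 = growth at the plate median or of vehicle wells; lower values mean less growth of the strain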
Conditions: growth OD
[1] = S. cerevisiae deletion strains, locus YDL101C, strain DUN1, active compounds read low
[2] = S. cerevisiae deletion strains, locus YHR030C, strain SLT2, active compounds read low

CCSc1nnc(N)s1
normalized growth (S. cerevisiae deletion strains, locus YAL013W, strain DEP1, active compounds read low): 1.02
normalized growth (S. cerevisiae deletion strains, locus YBR229C, strain ROT2, active compounds read low): 1.01
normalized growth [1]: 1.01
normalized growth (S. cerevisiae deletion strains, locus YDL134C, strain PPH21, active compounds read low): 1.01
normalized growth (S. cerevisiae deletion strains, locus YDR150W, strain NUM1, active compounds read low): 1
normalized growth (S. cerevisiae deletion strains, locus YEL061C, strain CIN8, active compounds read low): 0.996
normalized growth (S. cerevisiae deletion strains, locus YGR078C, strain PAC10, active compounds read low): 1.01
normalized growth [2]: 1.05
normalized growth (S. cerevisiae deletion strains, locus YHR087W, strain rtc3, active compounds read low): 1.01
normalized growth (S. cerevisiae deletion strains, locus YJL187C, strain SWE1, active compounds read low): 1.01
normalized growth (S. cerevisiae deletion strains, locus YJR043C, strain POL32, active compounds read low): 1
normalized growth (S. cerevisiae deletion strains, locus YJR075W, strain HOC1, active compounds read low): 0.994
normalized growth (S. cerevisiae deletion strains, locus YLR039C, strain RIC1, active compounds read low): 1.01
normalized growth (S. cerevisiae deletion strains, locus YLR058C, strain SHM2 (second series), active compounds read low): 1.01
normalized growth (S. cerevisiae deletion strains, locus YLR085C, strain ARP6, active compounds read low): 0.999
normalized growth (S. cerevisiae deletion strains, locus YLR262C, strain YPT6, active compounds read low): 1.05
normalized growth (S. cerevisiae deletion strains, locus YML094W, strain GIM5, active compounds read low): 0.995
normalized growth (S. cerevisiae deletion strains, locus YMR219W, strain ESC1, active compounds read low): 1.01
normalized growth (S. cerevisiae deletion strains, locus YMR263W, strain SAP30, active compounds read low): 1
normalized growth (S. cerevisiae deletion strains, locus YMR307W, strain GAS1, active compounds read low): 0.981
normalized growth (S. cerevisiae deletion strains, locus YNL128W, strain TEP1, active compounds read low): 1.01
normalized growth (S. cerevisiae deletion strains, locus YNL153C, strain GIM3, active compounds read low): 0.997
normalized growth (S. cerevisiae deletion strains, locus YNL298W, strain CLA4 (second series), active compounds read low): 0.995
normalized growth (S. cerevisiae deletion strains, locus YNL322C, strain KRE1, active compounds read low): 1.02
normalized growth (S. cerevisiae deletion strains, locus YNR030W, strain Alg12, active compounds read low): 1.01
normalized growth (S. cerevisiae deletion strains, locus YPL055C, strain LGE1, active compounds read low): 0.997
normalized growth (S. cerevisiae deletion strains, locus YPL241C, strain CIN2, active compounds read low): 1.01
normalized growth (S. cerevisiae deletion strains, locus YPR135W, strain CTF4, active compounds read low): 1.11
normalized growth (S. cerevisiae strains, strain wild type, active compounds read low): 1.01

N#CC(C#N)=C/C=C(/Sc1ccc(F)c(Cl)c1)c1ccc(Cl)cc1
normalized growth (S. cerevisiae deletion strains, locus YAR019C, strain CDC15, active compounds read low): 0.937
normalized growth (S. cerevisiae deletion strains, locus YBL105C, strain PKC1, active compounds read low): 0.948
normalized growth (S. cerevisiae deletion strains, locus YBR135W, strain CKS1, active compounds read low): 0.943
normalized growth (S. cerevisiae deletion strains, locus YBR136W, strain MEC1, active compounds read low): 0.949
normalized growth (S. cerevisiae deletion strains, locus YBR160W, strain CDC28, active compounds read low): 0.958
normalized growth (S. cerevisiae deletion strains, locus YDL017W, strain CDC7, active compounds read low): 0.961
normalized growth (S. cerevisiae deletion strains, locus YDL028C, strain MPS1, active compounds read low): 0.949
normalized growth [1]: 0.961
normalized growth (S. cerevisiae deletion strains, locus YDL108W, strain KIN28, active compounds read low): 0.947
normalized growth (S. cerevisiae deletion strains, locus YDL132W, strain cdc53, active compounds read low): 0.942
normalized growth (S. cerevisiae deletion strains, locus YDL214C, strain PRR2, active compounds read low): 0.891
normalized growth (S. cerevisiae deletion strains, locus YDR052C, strain DBF4, active compounds read low): 0.956
normalized growth (S. cerevisiae deletion strains, locus YDR054C, strain cdc34, active compounds read low): 0.943
normalized growth (S. cerevisiae deletion strains, locus YDR226W, strain ADK1, active compounds read low): 0.964
normalized growth (S. cerevisiae deletion strains, locus YDR477W, strain SNF1, active compounds read low): 0.839
normalized growth (S. cerevisiae deletion strains, locus YER123W, strain YCK3, active compounds read low): 0.822
normalized growth (S. cerevisiae deletion strains, locus YER133W, strain GLC7, active compounds read low): 0.872
normalized growth (S. cerevisiae deletion strains, locus YFL009W, strain cdc4, active compounds read low): 0.943
normalized growth (S. cerevisiae deletion strains, locus YFL029C, strain CAK1, active compounds read low): 0.951
normalized growth (S. cerevisiae deletion strains, locus YFR003C, strain YPI1, active compounds read low): 0.951
normalized growth (S. cerevisiae deletion strains, locus YFR019W, strain FAB1, active compounds read low): 0.95
normalized growth (S. cerevisiae deletion strains, locus YFR028C, strain CDC14, active compounds read low): 0.949
normalized growth (S. cerevisiae deletion strains, locus YGR040W, strain KSS1, active compounds read low): 0.823
normalized growth (S. cerevisiae deletion strains, locus YGR052W, strain FMP48, active compounds read low): 0.81
normalized growth (S. cerevisiae deletion strains, locus YGR092W, strain DBF2, active compounds read low): 0.759
normalized growth [2]: 0.741 (active)
normalized growth (S. cerevisiae deletion strains, locus YHR079C, strain IRE1, active compounds read low): 0.806
normalized growth (S. cerevisiae deletion strains, locus YHR082C, strain KSP1, active compounds read low): 0.839
normalized growth (S. cerevisiae deletion strains, locus YHR205W, strain SCH9, active compounds read low): 0.608
normalized growth (S. cerevisiae deletion strains, locus YIL147C, strain SLN1, active compounds read low): 0.951
normalized growth (S. cerevisiae deletion strains, locus YJL095W, strain BCK1, active compounds read low): 0.69
normalized growth (S. cerevisiae deletion strains, locus YJL128C, strain PBS2, active compounds read low): 0.896
normalized growth (S. cerevisiae deletion strains, locus YJL157C, strain FAR1, active compounds read low): 0.892
normalized growth (S. cerevisiae deletion strains, locus YJR016C, strain ILV3, active compounds read low): 0.937
normalized growth (S. cerevisiae deletion strains, locus YJR066W, strain TOR1 (second series), active compounds read low): 0.748
normalized growth (S. cerevisiae deletion strains, locus YJR066W, strain TOR1, active compounds read low): 0.781
normalized growth (S. cerevisiae deletion strains, locus YKL048C, strain ELM1, active compounds read low): 0.932
normalized growth (S. cerevisiae deletion strains, locus YKL067W, strain YNK1, active compounds read low): 0.888
normalized growth (S. cerevisiae deletion strains, locus YKL101W, strain HSL1, active compounds read low): 0.834
normalized growth (S. cerevisiae deletion strains, locus YKL193C, strain SDS22, active compounds read low): 0.947
normalized growth (S. cerevisiae deletion strains, locus YKL203C, strain TOR2, active compounds read low): 0.87
normalized growth (S. cerevisiae deletion strains, locus YLR113W, strain HOG1, active compounds read low): 0.632 (active)
normalized growth (S. cerevisiae deletion strains, locus YLR133W, strain CKI1, active compounds read low): 0.906
normalized growth (S. cerevisiae deletion strains, locus YLR403W, strain SFP1, active compounds read low): 0.753
normalized growth (S. cerevisiae deletion strains, locus YML070W, strain DAK1, active compounds read low): 0.855
normalized growth (S. cerevisiae deletion strains, locus YMR001C, strain CDC5, active compounds read low): 0.944
normalized growth (S. cerevisiae deletion strains, locus YMR205C, strain PFK2 (second series), active compounds read low): 0.89
normalized growth (S. cerevisiae deletion strains, locus YMR277W, strain FCP1, active compounds read low): 0.941
normalized growth (S. cerevisiae deletion strains, locus YNL006W, strain LST8, active compounds read low): 0.976
normalized growth (S. cerevisiae deletion strains, locus YNL020C, strain ARK1, active compounds read low): 0.884
normalized growth (S. cerevisiae deletion strains, locus YNL161W, strain CBK1, active compounds read low): 0.96
normalized growth (S. cerevisiae deletion strains, locus YNL183C, strain NPR1, active compounds read low): 0.749
normalized growth (S. cerevisiae deletion strains, locus YNL207W, strain RIO2, active compounds read low): 0.938
normalized growth (S. cerevisiae deletion strains, locus YNL222W, strain SSU72, active compounds read low): 0.955
normalized growth (S. cerevisiae deletion strains, locus YNL307C, strain MCK1 (second series), active compounds read low): 0.711
normalized growth (S. cerevisiae deletion strains, locus YOL078W, strain AVO1, active compounds read low): 0.94
normalized growth (S. cerevisiae deletion strains, locus YOL136C, strain PFK27, active compounds read low): 0.879
normalized growth (S. cerevisiae deletion strains, locus YOR061W, strain CKA2, active compounds read low): 0.827
normalized growth (S. cerevisiae deletion strains, locus YOR119C, strain RIO1, active compounds read low): 0.876
normalized growth (S. cerevisiae deletion strains, locus YOR231W, strain MKK1, active compounds read low): 0.781
normalized growth (S. cerevisiae deletion strains, locus YOR329C, strain SCD5, active compounds read low): 0.956
normalized growth (S. cerevisiae deletion strains, locus YPL031C, strain PHO85, active compounds read low): 0.758
normalized growth (S. cerevisiae deletion strains, locus YPL153C, strain RAD53, active compounds read low): 0.856
normalized growth (S. cerevisiae deletion strains, locus YPL204W, strain HRR25, active compounds read low): 0.856
normalized growth (S. cerevisiae deletion strains, locus YPL209C, strain IPL1, active compounds read low): 0.954
normalized growth (S. cerevisiae deletion strains, locus YPL256C, strain CLN2, active compounds read low): 0.877
normalized growth (S. cerevisiae deletion strains, locus YPR025C, strain CCL1, active compounds read low): 0.956
normalized growth (S. cerevisiae deletion strains, locus YPR106W, strain ISR1, active compounds read low): 0.957
normalized growth (S. cerevisiae deletion strains, locus YPR111W, strain DBF20, active compounds read low): 0.944
normalized growth (S. cerevisiae deletion strains, strain NNK1, active compounds read low): 0.946
normalized growth (S. cerevisiae deletion strains, strain TSCII, active compounds read low): 0.945
